Assay outcomes (PubChem)
Most compounds without a hit are left out; they make up all but 10% or so of the library.
CtBP-E1A inh: blocks the CtBP interaction with E1A; hit rate 0.49% among 340,000; AID 651724; AlphaScreen GST-E1A/His-CtBP binding, 1536-well; hits give low values; activity change, % (test concentration not listed); in the data active = activity change below about -65%; inconclusive = mostly about -30% to -63%; also: % is scaled to controls: 0 for no effect and ±100 for the full control effect
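GST-E1A and His-tagged CtBP (125 nM each as 5X stock) were preincubated with pin-transferred compound for 2 h at 37 °C in the dark, then glutathione donor and nickel acceptor beads were added for 1 h before AlphaScreen reading.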
BAZ2B inh: inhibitors of human BAZ2B bromodomain | hit rate 4.4% among 360,000 | AlphaScreen BAZ2B-H3K14Ac peptide displacement | Potency, µM (titrated, usually from 114 µM), for inactives: top-dose activity change, negative = inhibition, actives largely listed as inhibitors; also: potency is read from the fitted curve at half-maximal effect; % is scaled to controls: 0 for no effect and ±100 for the full control effect; nearly all actives have a fitted effect of over 60% in size
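Inhibition is scored as reduced AlphaScreen emission. The BAZ2B/b-H3(5-23)K14Ac complex (50 nM each) in PBS pH 7.4, 0.01% Tween-20 meets compound (up to 110 uM) for 30 min at RT before bead addition.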
Six1-Eya2 blk: Six1/Eya2 interaction inhibition. activity change, % (concentration not given with the values). Q15475+O00167. AID 651725. hit rate 0.56% among 360,000. AlphaScreen GST-Six1/His-Eya2 binding, biochemical; hits give low values; in the data active = activity change below about -65%; inconclusive = mostly about -30% to -63%; also: % is scaled to controls: 0 for no effect and ±100 for the full control effect
Target sequence (O00167 whole entry, looked up): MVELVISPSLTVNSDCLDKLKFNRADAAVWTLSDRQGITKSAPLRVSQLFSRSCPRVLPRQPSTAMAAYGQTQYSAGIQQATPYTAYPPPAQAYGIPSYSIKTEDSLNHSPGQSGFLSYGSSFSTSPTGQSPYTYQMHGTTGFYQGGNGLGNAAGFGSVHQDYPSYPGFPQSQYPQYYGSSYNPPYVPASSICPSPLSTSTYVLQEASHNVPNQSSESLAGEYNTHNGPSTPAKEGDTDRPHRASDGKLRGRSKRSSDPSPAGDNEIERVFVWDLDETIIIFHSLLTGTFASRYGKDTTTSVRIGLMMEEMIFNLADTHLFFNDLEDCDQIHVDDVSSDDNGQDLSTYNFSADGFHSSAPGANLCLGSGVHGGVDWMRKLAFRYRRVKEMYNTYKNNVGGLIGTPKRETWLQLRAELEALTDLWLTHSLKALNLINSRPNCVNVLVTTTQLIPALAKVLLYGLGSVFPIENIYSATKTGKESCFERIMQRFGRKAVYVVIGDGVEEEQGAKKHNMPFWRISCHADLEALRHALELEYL
Target sequence (Q15475 whole entry, looked up): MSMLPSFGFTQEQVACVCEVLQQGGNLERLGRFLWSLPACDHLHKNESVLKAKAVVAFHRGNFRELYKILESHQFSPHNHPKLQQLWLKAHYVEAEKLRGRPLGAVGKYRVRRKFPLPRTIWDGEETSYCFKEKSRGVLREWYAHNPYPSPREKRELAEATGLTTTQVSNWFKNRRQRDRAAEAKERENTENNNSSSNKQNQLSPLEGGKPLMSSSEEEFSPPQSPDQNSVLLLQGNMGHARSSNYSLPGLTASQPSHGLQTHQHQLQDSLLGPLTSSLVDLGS
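AlphaScreen with GST-Six1 and His-Eya2 (5X mix: 250 nM and 500 nM), glutathione donor and nickel acceptor beads; buffer 50 mM Tris pH 8.0, 300 mM NaCl, 1 mM TCEP; 1 h at 37 C in the dark.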
HP1b binding inh: inhibitors of HP1-beta chromodomain binding to methylated histone tails | P83916 | AlphaScreen HP1-beta / biotin-H3K9me3 peptide binding | Potency, µM (titrated, usually from 114 µM), for inactives: at the highest dose activity change, negative = inhibition, usual class: inhibitors | hit rate 0.56% among 390,000 | AID 540317; also: potency is read from the fitted curve at half-maximal effect; nearly all actives have a fitted effect of over 70% in size
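AlphaScreen: HP1-beta (50 nM) preformed 30 min with biotin-H3(1-18)K9me3 peptide (50 nM) in PBS pH 7.4, 0.01% Tween-20. Compound added for 30 min at RT, then streptavidin donor/nickel chelate acceptor beads (10 ug/mL) for 30 min.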
JMJD2A Tudor: blocks the human JMJD2A Tudor domain. Potency, µM (titrated, usually from 114 µM), without a hit: at the highest dose activity change, negative = inhibition, actives largely listed as inhibitors. hit rate 4.4% among 390,000. AID 504339. AlphaScreen JMJD2A-Tudor / H3K4me3 peptide binding; also: potency is read from the fitted curve at half-maximal effect; % is scaled to controls: 0 for no effect and ±100 for the full control effect; nearly all actives have a fitted effect of over 50% in size
G9a inh: blocks human histone lysine methyltransferase G9a; Q96KQ7; G9a H3K9 monomethylation, AlphaScreen, 2 h; Potency, µM (series often up to 102 µM), inactives show top-dose activity, negative = inhibition, most hits filed as inhibitors; hit rate 8.8% among 350,000; also: potency is read from the fitted curve at half-maximal effect; % is scaled to controls: 0 for no effect and ±100 for the full control effect; nearly all actives have a fitted effect of over 75% in size
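G9a (20 nM) was preincubated 15 min with compound, then reacted 2 h at room temperature with 500 nM biotin-H3K9 peptide and 20 µM SAM. Monomethyl-H3K9 detected by AlphaScreen using anti-H3K9me1 antibody.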
Active calls of the source: *; ? = inconclusive; · = not tested or not shown; ! = not confirmed by another sample; [ ] = dose if it differs, or a comment. Unless noted, calls follow the shape of the dose curve; as a rule, active = well fitted inhibition curve with a large enough effect; inconclusive = small, poorly fitted or top-dose-only effect; inactive = no such curve, though single readings can be large or run the other way.

SMILES | CtBP-E1A inh | BAZ2B inh | Six1-Eya2 blk | HP1b binding inh | JMJD2A Tudor | G9a inh
CN=C(Cc1ccccc1)C1=C(O)CC(C)(C)CC1=O | 2 | 13% | -20 | 20% | -9% | 1%
CNC(=O)c1cc(S(=O)(=O)N(C)C)ccc1Cl | 5 | 7% | 1 | 30% | 0% | 2%[12.7 µM]
Cc1cc(CNC(=O)c2cccc([N+](=O)[O-])c2C)c2ccccc2n1 | 4 | -18% | -4 | 32% | -5% | -33%
COc1ccccc1/C=C/C=c1\sc2nc(=O)c(Cc3ccccc3)nn2c1=O | -8 | 45µM* | -30 | -22% | 56µM* | ·
CN(C(=O)c1cc(-c2cccs2)nn1-c1ccccc1)C1CCS(=O)(=O)C1 (stereo not given) | 2 | · | -1 | · | · | ·
O=[N+]([O-])c1cnccc1Nc1cccc(F)c1 | -2 | ? | -2 | 3% | -30% | 7.1µM*
COc1ccc(C)cc1NC(=O)C(=O)NCCc1csc(-c2ccc(C)cc2)n1 | · | 6% | · | 16%[57 µM] | -13% | 1%[59 µM]
O=C(Nc1nc2c(s1)COc1ccccc1-2)c1cccs1 | 0 | -3% | 0 | 31% | -4% | 45µM*
N#Cc1ccc(CN2CCCC3(CCN(C(=O)c4cc(C(F)(F)F)cc(C(F)(F)F)c4)CC3)C2)cc1 | · | · | · | · | · | -4%[12.7 µM]
COC(=O)CCCC1=CC2=CC(=O)C(C)(OC(=O)c3cccs3)C(=O)C2=CN1C1CCCC1 (stereo not given) | -2 | -37% | -2 | 28% | -20% | -20%[59 µM]
COC(=O)CCN(C(C)=O)c1ccc(N)cc1 | -2 | 0% | 0 | -4% | 50µM* | -2%[12.7 µM]
C[C@H](CCC(=O)O)[C@H]1CC[C@@H]2[C@H]3[C@@H](C[C@@H](O)[C@]21C)[C@]1(C)CC[C@H](O)C[C@@H]1C[C@@H]3O | · | · | · | · | · | -2%[59 µM]
CCOc1ccc(C(=O)OC(C)CN2CCN(C)CC2)cc1 (stereo not given) | -1 | -18% | 12 | -10% | 79µM* | ?
CC(C)NCC(O)c1cc(O)cc(O)c1 (stereo not given) | 2 | 2% | 1 | 21% | -1% | 25µM*!
O=C(O)c1ccc(NC(=S)Nc2ccccc2)cc1 | 13 | 0% | 20 | -8% | -9% | ?
COCC(=O)N/N=C\c1ccccc1OC/C=C/c1ccccc1 | 3 | -16% | 1 | 23% | -18% | 25%
COC(=O)c1ccc(C2C(C(=O)c3ccc(C)o3)=C(O)C(=O)N2c2cc(C)on2)cc1 (stereo not given) | 1 | -35% | -2 | 26% | -12% | 50µM*
O=C1CC(=O)c2c1cccc2[N+](=O)[O-] | · | 50µM* | · | · | · | 10µM*
O=C(CCS(=O)(=O)c1ccc(Br)s1)Nc1c(F)cccc1F | · | 2% | · | 28% | -11% | -37%[59 µM]
CCOc1nc(NCc2ccco2)nc(Nc2ccc(OC)cc2)n1 | -12 | 50µM* | -16 | -7% | -16% | ?
O=C(Nc1ccccc1F)c1cnc(N2CCCCC2)c2ccccc12 | · | 25% | · | 43%[57 µM] | 39% | 79%[59 µM]
COc1ccc(S(=O)(=O)NC2CCc3ccccc32)cc1OC (stereo not given) | 3 | 5% | 5 | 33% | 0% | -7%
CC(=O)NNC(=O)c1sc(=S)n2c1[nH]c(=O)c1sccc12 | ? | -23% | -65* | ? | 79µM* | 13µM*
COc1cccc(NC(=O)CN(C)C(=O)c2cccc(S(=O)(=O)N3c4ccccc4CC3C)c2)c1 (stereo not given) | -2 | 2% | -13 | 10% | -27% | 16µM*
Cc1ccc(S(=O)(=O)N2CCN(C(=O)c3ccc(Br)o3)CC2)c(C)c1 | -4 | -30% | -5 | -17% | -22% | 79µM*
O=C(NC1=NCCS1)C12CC3CC(C1)CC(C(=O)NC1=NCCS1)(C3)C2 | 13 | 50µM* | 6 | 0% | 56µM* | ?
Cc1cc[n+](-c2[nH]c(=O)sc2/C=N/NC([S-])=Nc2ccccc2)cc1C | -20 | ? | ? | ? | ? | 32µM*
CCc1ccc(C2C(C(=O)Nc3ccccc3OC)=C(C)Nc3c(C(=O)Nc4ccc(C)cc4)cnn32)cc1 (stereo not given) | · | 1%[57.1 µM] | · | -14% | -32% | ?
